Data reported in PubChem BioAssay (EPA / NIEHS).
Several values for one entry are separate records, joined by “and”; a condition that tells them apart may be missing. Identical values can stand only once. Where a structure was tested more than once in an assay, its records may differ in their call. Activity calls are given as the source filed them. Rule for the calls: active = hit-call score of the fitted dose curve at least 0.9, where 1 is the maximum; inactive = score below 0.9.

Read-out: CYP2C9 (gene 1559)
Assay: LTEA_HepaRG_CYP2C9: Life Technologies and Expression Analysis (LTEA) Assay for CYP2C9 using HepaRG (AID 2283484)
Details: mRNA level, 48 h; actives raise or lower the signal
Method in brief: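 Differentiated human HepaRG cells in serum-free induction medium were exposed 48 h to chemicals in 8-point half-log series from 100 uM (0.5% DMSO), in duplicate. CYP2C9 mRNA was measured by qRT-PCR, normalized to ACTB/GAPDH/POLR2A, with bidirectional fitting versus DMSO.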

Sequence of Cytochrome P450 3A4 (Homo sapiens) (P08684 whole entry, looked up): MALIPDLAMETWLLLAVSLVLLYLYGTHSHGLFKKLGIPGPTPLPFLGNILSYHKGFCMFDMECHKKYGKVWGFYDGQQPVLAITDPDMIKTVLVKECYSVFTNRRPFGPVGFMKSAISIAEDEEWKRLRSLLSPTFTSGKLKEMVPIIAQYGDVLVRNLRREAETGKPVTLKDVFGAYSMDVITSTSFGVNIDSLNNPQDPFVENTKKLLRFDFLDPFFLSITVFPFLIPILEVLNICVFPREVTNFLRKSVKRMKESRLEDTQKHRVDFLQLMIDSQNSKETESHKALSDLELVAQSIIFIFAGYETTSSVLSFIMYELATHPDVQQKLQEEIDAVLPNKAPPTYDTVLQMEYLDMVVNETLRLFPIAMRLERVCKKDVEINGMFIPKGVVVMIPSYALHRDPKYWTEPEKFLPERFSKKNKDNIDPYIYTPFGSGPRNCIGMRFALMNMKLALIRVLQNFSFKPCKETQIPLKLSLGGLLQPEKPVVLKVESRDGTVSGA

SMILES | AC50 | outcome
O=C(Nc1ccccc1)Nc1ccnc(Cl)c1 | 75.6 µM (active) | 
O=C(O)c1nc(Cl)ccc1Cl |  | inactive
O=C(O)COc1nc(Cl)c(Cl)cc1Cl |  | inactive
CC(Oc1ccc(Cl)cc1Cl)C(=O)O (stereo not given) |  | inactive
CCCCNC(=O)OCC#CI | 21.5 µM (active) | 
COc1ccc(C(c2ccc(OC)cc2)C(Cl)(Cl)Cl)cc1 |  | inactive
CCNc1nc(Cl)nc(NCC)n1 |  | inactive
C=CC1(C)OC(=O)N(c2cc(Cl)cc(Cl)c2)C1=O (stereo not given) |  | inactive
CCOC(=O)CC(SP(=S)(OC)OC)C(=O)OCC (stereo not given) |  | inactive
Fc1ccc(Oc2ccnc3cc(Cl)cc(Cl)c23)cc1 | 86.8 µM (active) | 
OC(c1ccc(Cl)cc1)(c1cncnc1)c1ccccc1Cl (stereo not given) | 83.7 µM (active) | 
N#CC(CCc1ccc(Cl)cc1)(Cn1cncn1)c1ccccc1 (stereo not given) | 59.8 µM (active) | 
N#Cc1nn(-c2c(Cl)cc(C(F)(F)F)cc2Cl)c(N)c1S(=O)C(F)(F)F (stereo not given) | 34.9 µM (active) | 
CC1COC(Cn2cncn2)(c2ccc(Oc3ccc(Cl)cc3)cc2Cl)O1 (stereo not given) | 15.7 µM (active) | 
COP(=S)(OC)Oc1nc(Cl)c(Cl)cc1Cl |  | inactive
CCCN(CCC)c1c([N+](=O)[O-])cc(S(N)(=O)=O)cc1[N+](=O)[O-] | 95 µM (active) and 82 µM (active) | inactive
COC(=O)C=C(C)OP(=O)(OC)OC |  | inactive
CS/C(C)=N/OC(=O)N(C)SN(C)C(=O)O/N=C(\C)SC |  | inactive
CCOP(=S)(OCC)SCn1c(=O)oc2cc(Cl)ccc21 |  | inactive
COC(=O)C(C)Oc1ccc(Oc2ccc(Cl)cc2Cl)cc1 (stereo not given) |  | inactive
CNC(=S)S |  | inactive
C=CCC1=C(C)C(OC(=O)C2C(C=C(C)C)C2(C)C)CC1=O (stereo not given) | 87.4 µM (active) | inactive
CCc1nn(C)c(C(=O)NCc2ccc(C(C)(C)C)cc2)c1Cl | 5.99 µM (active) | 
C=CCC1=C(C)[C@@H](OC(=O)[C@@H]2[C@@H](C=C(C)C)C2(C)C)CC1=O |  | inactive
COc1nc(NC(C)C)nc(NC(C)C)n1 |  | inactive

Read-out: CYP2E1 (gene 1571)
Assay: LTEA_HepaRG_CYP2E1: Life Technologies and Expression Analysis (LTEA) Assay for CYP2E1 using HepaRG (AID 2283485)
Details: mRNA level, 48 h; actives raise or lower the signal
Method in brief: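 HepaRG cells, plated 48 h, then exposed 48 h in serum-free induction medium to eight half-log concentrations from 100 uM in 0.5% DMSO, duplicate. CYP2E1 mRNA by qRT-PCR, normalized to ACTB/GAPDH/POLR2A; bidirectional fit versus DMSO.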

SMILES | AC50 | outcome
O=C(Nc1ccccc1)Nc1ccnc(Cl)c1 | 25.4 µM (active) | 
O=C(O)c1nc(Cl)ccc1Cl | 17.6 µM (active) | inactive
O=C(O)COc1nc(Cl)c(Cl)cc1Cl |  | inactive
CCCCNC(=O)OCC#CI |  | inactive
CCNc1nc(Cl)nc(NCC)n1 |  | inactive
OC(c1ccc(Cl)cc1)(c1cncnc1)c1ccccc1Cl (stereo not given) | 46.7 µM (active) | 
N#Cc1nn(-c2c(Cl)cc(C(F)(F)F)cc2Cl)c(N)c1S(=O)C(F)(F)F (stereo not given) | 12.9 µM (active) | 
CS/C(C)=N/OC(=O)N(C)SN(C)C(=O)O/N=C(\C)SC | 9.92 µM (active) | 
CCc1nn(C)c(C(=O)NCc2ccc(C(C)(C)C)cc2)c1Cl | 0.507 µM (active) | 
C=CCC1=C(C)[C@@H](OC(=O)[C@@H]2[C@@H](C=C(C)C)C2(C)C)CC1=O | 62.1 µM (active) | 
COc1nc(NC(C)C)nc(NC(C)C)n1 | 37 µM (active) | 

Read-out: CYP4A11 (gene 1579)
Assay: LTEA_HepaRG_CYP4A11: Life Technologies and Expression Analysis (LTEA) Assay for CYP4A11 using HepaRG (AID 2283486)
Details: mRNA level, 48 h; actives raise or lower the signal
Method in brief: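 Readout is CYP4A11 mRNA induction or suppression (qRT-PCR, ACTB/GAPDH/POLR2A normalization) in human HepaRG cells after 48 h chemical treatment, concentrations to 100 uM in 0.5% DMSO, fitted bidirectionally against vehicle.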

SMILES | AC50 | outcome
CC(Oc1ccc(Cl)cc1Cl)C(=O)O (stereo not given) | 71.5 µM (active) | 
COc1ccc(C(c2ccc(OC)cc2)C(Cl)(Cl)Cl)cc1 | 79 µM (active) | 
CCOC(=O)CC(SP(=S)(OC)OC)C(=O)OCC (stereo not given) |  | inactive
Fc1ccc(Oc2ccnc3cc(Cl)cc(Cl)c23)cc1 | 70.1 µM (active) | 
N#CC(CCc1ccc(Cl)cc1)(Cn1cncn1)c1ccccc1 (stereo not given) | 38.8 µM (active) | 
CC1COC(Cn2cncn2)(c2ccc(Oc3ccc(Cl)cc3)cc2Cl)O1 (stereo not given) | 12.9 µM (active) | 
COP(=S)(OC)Oc1nc(Cl)c(Cl)cc1Cl |  | inactive
CCOP(=S)(OCC)SCn1c(=O)oc2cc(Cl)ccc21 |  | inactive
COC(=O)C(C)Oc1ccc(Oc2ccc(Cl)cc2Cl)cc1 (stereo not given) | 12.7 µM (active) | 
CNC(=S)S |  | inactive
C=CCC1=C(C)C(OC(=O)C2C(C=C(C)C)C2(C)C)CC1=O (stereo not given) | 93.2 µM (active) and 95.2 µM (active) | 
C=CCC1=C(C)[C@@H](OC(=O)[C@@H]2[C@@H](C=C(C)C)C2(C)C)CC1=O | 88.3 µM (active) | 

Read-out: Cytochrome P450 3A4 (Homo sapiens) (UniProt P08684)
Assay: LTEA_HepaRG_CYP3A4: Life Technologies and Expression Analysis (LTEA) Assay for CYP3A4 using HepaRG (AID 2283487)
Details: mRNA level, 48 h; actives raise or lower the signal
Method in brief: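 CYP3A4 transcript measured by TaqMan qRT-PCR and normalized to three housekeeping genes after 48 h chemical exposure of human HepaRG cells. Top concentration 100 uM, half-log steps, 0.5% DMSO vehicle; gain or loss fitted against DMSO baseline.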

SMILES | AC50 | outcome
O=C(Nc1ccccc1)Nc1ccnc(Cl)c1 | 70.8 µM (active) | 
O=C(O)c1nc(Cl)ccc1Cl |  | inactive
O=C(O)COc1nc(Cl)c(Cl)cc1Cl |  | inactive
CC(Oc1ccc(Cl)cc1Cl)C(=O)O (stereo not given) |  | inactive
CCCCNC(=O)OCC#CI |  | inactive
CCNc1nc(Cl)nc(NCC)n1 |  | inactive
C=CC1(C)OC(=O)N(c2cc(Cl)cc(Cl)c2)C1=O (stereo not given) | 13.6 µM (active) | 
CCOC(=O)CC(SP(=S)(OC)OC)C(=O)OCC (stereo not given) |  | inactive
Fc1ccc(Oc2ccnc3cc(Cl)cc(Cl)c23)cc1 |  | inactive
OC(c1ccc(Cl)cc1)(c1cncnc1)c1ccccc1Cl (stereo not given) | 11.4 µM (active) | 
N#CC(CCc1ccc(Cl)cc1)(Cn1cncn1)c1ccccc1 (stereo not given) | 85.9 µM (active) | 
N#Cc1nn(-c2c(Cl)cc(C(F)(F)F)cc2Cl)c(N)c1S(=O)C(F)(F)F (stereo not given) | 32.6 µM (active) | 
CC1COC(Cn2cncn2)(c2ccc(Oc3ccc(Cl)cc3)cc2Cl)O1 (stereo not given) | 23.2 µM (active) | 
COP(=S)(OC)Oc1nc(Cl)c(Cl)cc1Cl |  | inactive
CCCN(CCC)c1c([N+](=O)[O-])cc(S(N)(=O)=O)cc1[N+](=O)[O-] | 8.79 µM (active) and 12.1 µM (active) and 90.8 µM (active) | 
COC(=O)C=C(C)OP(=O)(OC)OC |  | inactive
CS/C(C)=N/OC(=O)N(C)SN(C)C(=O)O/N=C(\C)SC |  | inactive
CCOP(=S)(OCC)SCn1c(=O)oc2cc(Cl)ccc21 |  | inactive
COC(=O)C(C)Oc1ccc(Oc2ccc(Cl)cc2Cl)cc1 (stereo not given) |  | inactive
CNC(=S)S |  | inactive
C=CCC1=C(C)C(OC(=O)C2C(C=C(C)C)C2(C)C)CC1=O (stereo not given) |  | inactive
CCc1nn(C)c(C(=O)NCc2ccc(C(C)(C)C)cc2)c1Cl | 13.3 µM (active) | 
C=CCC1=C(C)[C@@H](OC(=O)[C@@H]2[C@@H](C=C(C)C)C2(C)C)CC1=O |  | inactive
COc1nc(NC(C)C)nc(NC(C)C)n1 | 7.19 µM (active) | 
